High-throughput results: PubChem, National Center for Advancing Translational Sciences (NCATS)
Compounds with a hit are over-represented: about 9.4% of the library has one in this group of screens.
ELG1 repair inh: inhibitors of ELG1-dependent DNA repair in HEK293T cells; HEK293T ELG1-luciferase reporter, luminescence, 16 h; DNA damage induced by 5-fluorouridine; Potency, µM (highest dose often 46.1 µM), for inactives: at the top dose activity change, negative = inhibition, actives largely listed as inhibitors; hit rate 2.3% among 330,000; AID 504467; also: % is scaled to controls: 0 for no effect and ±100 for the full control effect; nearly all actives have a fitted effect of over 55% in size
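Step one: seed 2,000 cells per well. Step two: pin-transfer compound or DMSO alongside 5-fluorouridine. Step three: incubate 16 hr, 37 °C, 5% CO2. Step four: add ONE-Glo, wait 30 min, read luminescence.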
FLuc modulator: firefly luciferase modulation, counter-screen for miR-21 project. P08659. purified FLuc, Km substrates, luminescence inhibition. Potency, µM (highest dose often 57.5 µM), inactives show at the top dose activity change, negative = inhibition, actives largely listed as inhibitors. hit rate 6.9% among 360,000;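 also: plate controls were vehicle for no effect and reference inhibitor for full effect; nearly all actives have a fitted effect of over 55% in size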
Target sequence (P08659 whole entry, looked up): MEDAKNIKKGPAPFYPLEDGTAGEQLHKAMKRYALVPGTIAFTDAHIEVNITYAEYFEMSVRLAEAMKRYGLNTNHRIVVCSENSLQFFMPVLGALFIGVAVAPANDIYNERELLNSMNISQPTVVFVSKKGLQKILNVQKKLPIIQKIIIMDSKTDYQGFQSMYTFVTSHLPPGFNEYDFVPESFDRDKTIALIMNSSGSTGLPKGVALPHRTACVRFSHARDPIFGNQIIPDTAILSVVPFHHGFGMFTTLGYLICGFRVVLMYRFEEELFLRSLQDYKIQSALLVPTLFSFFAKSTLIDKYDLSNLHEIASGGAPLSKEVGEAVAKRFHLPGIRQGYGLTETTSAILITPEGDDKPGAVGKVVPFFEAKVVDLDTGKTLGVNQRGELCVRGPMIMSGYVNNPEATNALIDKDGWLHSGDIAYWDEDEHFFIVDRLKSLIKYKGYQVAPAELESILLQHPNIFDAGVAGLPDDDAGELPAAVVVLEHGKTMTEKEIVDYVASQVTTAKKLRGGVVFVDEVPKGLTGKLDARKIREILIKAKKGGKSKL
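Purified P. pyralis luciferase (10nM final) with 10uM D-luciferin and 10uM ATP (Km levels) in 50mM Tris acetate pH 7.5, 10mM Mg acetate, 0.01% Tween-20, 0.05% BSA; qHTS 6-point titration, ~60 µM downward; luminescence read.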
Rab9 promoter act: activates the Rab9 promoter | hit rate 2.8% among 320,000 | Potency, µM (highest dose often 9.22 µM), for the others: at the top dose activation, negative = inhibition, usual class: activators | Huh7 Rab9 promoter-luciferase reporter, luminescence, 24 h; also: % of control where 0% means no effect; nearly all actives have a fitted effect of over 60% in size
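Huh7 cells stably carrying Rab9 promoter–luciferase reporter, plated 1500 cells/well, compound added after 2 h and incubated 24 h at 37 °C; luciferase luminescence then read after 10 min with detection reagent.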
ELG1 genotoxic: genotoxicity induction in ELG1-luciferase HEK293T cells; HEK293T ELG1-luciferase reporter, luminescence, 16 h; Potency, µM (highest dose often 46 µM), for inactives: at the highest dose activity change, positive = activation, hits mostly activators; hit rate 1.3% among 330,000; also: % of control where 0% means no effect; nearly all actives have a fitted effect of over 60% in size
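Screening used a luciferase reporter fused to human ELG1 in HEK293T cells. Luminescence was read on a CCD plate imager after 16 hr exposure and 30 min ONE-Glo incubation.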
SMN2 splice up: SMN2 splice variant enhancement. HEK293 SMN2-luciferase splicing reporter, luminescence, 30-36 h. Potency, µM (series often up to 46.1 µM), without a hit: at the top dose activity change, positive = activation, actives largely listed as activators. hit rate 2.8% among 210,000. AID 1458; also: % of control where 0% means no effect; nearly all actives have a fitted effect of over 55% in size
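HEK293 cells carry an SMN2 […]–luciferase reporter in which exon 7 inclusion puts luciferase in frame. Cells were plated 10-12 h before compound addition, then incubated 30-36 h at 37C. ONE-Glo luminescence was read; sodium butyrate at 4.5 mM final served as control.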
NPC1 prom act: NPC1 promoter activation | Huh7 NPC1 promoter luciferase reporter, 24 h | Potency, µM (series often up to 9.22 µM), inactives show at the top dose activation, most hits filed as activators | hit rate 2.4% among 320,000; also: % of control where 0% means no effect; nearly all actives have a fitted effect of over 60% in size
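Compounds in DMSO were transferred onto Huh7 NPC1-luciferase reporter cells pre-incubated 2 h; after 24 h at 37 °C, Amplite reagent was dispensed and luminescence recorded 10 min later.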
* = called active by the depositor; ? = inconclusive; . = not tested or not shown; [ ] = dose if it differs, or a comment. Calls follow the shape of the dose curve; as a rule, active = well fitted curve in the direction sought with a large enough effect; inconclusive = small, poorly fitted or top-dose-only effect, or another doubt; inactive = no such curve, though single readings can be large; an effect the other way counts as inactive or inconclusive. Potency is read from the fitted curve at half-maximal effect.

SMILES	ELG1 repair inh	FLuc modulator	Rab9 promoter act	ELG1 genotoxic	SMN2 splice up	NPC1 prom act
CC(C)(C)c1ccc(-c2cc(N)n[nH]2)cc1	?	9.5µM*	-5%	3%	-12%	0%
Cc1ccc(C(=O)CCC(=O)OCC(=O)NNC(=O)c2ccccc2Cl)cc1	7%	?	3%	0%	.	0%
FC(F)Oc1ccc(NC(=S)NC23CC4CC(CC(C4)C2)C3)cc1	-18%	19µM*	22%	-14%	.	3%
Cc1c(N)cccc1-c1nc2ccccc2[nH]1	?	24µM*	30%	18%	10µM*	25%
O=C(Nc1ccc(F)cc1)c1ccc(CSc2ccc(Cl)cc2)o1	0%	?	-3%	-7%	.	-1%
C/C(=N/Nc1nc(-c2ccc(Cl)cc2)cs1)c1cccs1	?	15µM*	?	17%	?	18%
CCOC(=O)CSc1nc(N)c2c3c(sc2n1)CCCC3	?	9.5µM*	2%	23%	-5%	6%
CC(C)NC(=O)CSc1cn(CC(=O)N2CCCCCC2)c2ccccc12	.	-4%	.	.	.	.
O=c1[nH]c(-c2ccccn2)nc2ccccc12	?	24µM*	?	?	.	?
O=C(O)c1cccc(-c2nc3ccccc3[nH]2)c1	?	1.9µM*	?	-6%	16µM*	?
CCOc1ccc(NC(=O)CCc2nc3cccnc3n2-c2ccccc2)cc1	.	0%	.	.	-24%	.
CCC(C(=O)Nc1cc(OC)ccc1OC)n1c(C)c2cnn(-c3ccccc3)c(=O)c2c1C (configuration not stated)	.	-6%	.	.	5%	.
COc1ccc2nc(-c3ccco3)c(-c3ccco3)nc2c1	?	2.7µM*	?	?	5%	18%
COc1cc(OC)c(C#N)c(S(=O)(=O)Cc2ccccc2)c1	-4%	-5%	-4%	-1%	-13%	3%
CCOC(=O)Cc1ccc(NC(=O)NC(C)c2c(-n3cccc3)sc(C)c2C)cc1 (configuration not stated)	.	0%	.	.	1%	.
Cc1nn(C)c(C)c1N=Cc1c(O)ccc2ccccc12	2%	13µM*	15%	-1%	10%	0%
COc1cc(C)ccc1OCCSc1nc2ccc(NC(=O)c3cccs3)cc2s1	.	-3%	.	.	.	.
Cn1c(Oc2ccccc2)nc2c1c(=O)n(Cc1ccc(Cl)cc1Cl)c(=O)n2C	.	6%	.	.	-9%	.
O=C(Nc1nnc(-c2ccccc2)s1)c1ccccc1F	?	11µM*	1.1µM*	?	.	2.5µM*
COc1cc(/C=N\NC(=O)c2cccnc2)ccc1OC(=O)c1ccccc1Cl	-4%	11µM*	3%	14%	.	-1%
Cc1cc(C)cc(NS(=O)(=O)c2ccc(-c3cc(C)no3)cc2)c1	.	1%	.	.	.	.
COc1ccc(C(=O)c2c3ccccc3[n+]([O-])n2Cc2ccc(C(N)=O)cc2)cc1	25%	?	-1%	6%	.	-3%
Cc1ccc(OCCC(=O)NNC(=O)c2nn(C)c(=O)c3ccccc23)cc1	-2%	-3%	0%	2%	.	0%
Cc1csc(SCc2nnc(-c3ccc(Cl)cc3)o2)n1	?	7.6µM*	2.8µM*	10µM*	?	2.8µM*
COc1ccc(CCNC(=O)C(=O)c2cn(CC(=O)N3CCOCC3)c3ccccc23)cc1OC	?	21µM*	1%	6%	.	-1%
SMILES	ELG1 repair inh	FLuc modulator	Rab9 promoter act	ELG1 genotoxic	SMN2 splice up	NPC1 prom act
CC(C)COc1ccc(C(=O)Nc2cccc(-c3nc4ccccc4[nH]3)c2)cc1	.	?	.	.	-15%	.
COc1ccc(-c2cn3cc(C)ccc3n2)cc1OC	?	0.85µM*	0.63µM*	1µM*	4µM*	1µM*
CC(=O)COC(=O)CCc1nc2ccccc2[nH]c1=O	5%	2%	2%	-1%	7%	1%
COc1ccc(-c2cc(C(=O)Nc3c(C)nn(Cc4ccccc4Cl)c3C)no2)cc1OC	23µM*	0%	-4%	3%	-10%	-3%
O=C(N/N=C/c1cn(Cc2ccccc2)c2ccccc12)c1cccnc1	17%	?	-9%	?	-80%	-1%
Cc1cc(C(=O)NNC(=S)NC(=O)/C=C/c2ccccc2Cl)n[nH]1	20%	24µM*	6%	-3%	2%	9%
c1ccc(-c2cc3n(c2)CCc2ccccc2-3)cc1	?	4.8µM*	3.2µM*	-6%	11µM*	3.5µM*
Cc1cccc(C(=O)NC(=O)Nc2ccc(-n3nc(C(F)(F)F)cc3C(F)(F)F)cc2)c1	.	2%	.	.	3%	.
O=C(O)c1cc(NC(=O)C2CCCO2)cc(C(=O)O)c1 (configuration not stated)	17%	2%	0%	3%	.	-2%
O=C(Nc1ccc(NC(=S)NC(=O)c2cccs2)cc1)c1ccccc1	?	2%	2%	8%	2%	-3%
O=C(Nc1cccnc1)c1ccc2ccccc2c1O	?	2.1µM*	2µM*	?	.	2.5µM*
CCCC(=O)Nc1nnc(-c2ccc3c(c2)OCCO3)o1	?	15µM*	2%	-5%	?	16%
CCCCN(C)C(=O)CCC(=O)Nc1ccc2nc(N3CCOCC3)cc(C)c2c1	?	?	?	6%	20µM*	?
Cc1ccc(-n2ncc3c(N4CCC(Cc5ccccc5)CC4)ncnc32)cc1C	.	-2%	.	.	.	.
COc1ccccc1CNC(=O)c1cc2ccccc2oc1=O	0%	-1%	0%	-1%	.	-2%
CCOc1cccc(C(=O)Nc2ccc3ccccc3c2)c1	?	0.48µM*	0.56µM*	0.46µM*	.	2.2µM*
CC(C)[C@H](NC(=O)c1ccco1)C(=O)OCC(=O)c1ccc2c(c1)NC(=O)CO2	-8%	?	1%	-3%	4%	-2%
Cc1ccsc1/C=N/NC(=O)c1ccc(Cn2cc(Br)cn2)o1	-8%	-15%	-3%	0%	-4%	-1%
Nc1nc(-c2nc3ccccc3[nH]2)cs1	?	5.4µM*	1.1µM*	2.1µM*	16µM*	1.3µM*
O=C(N/N=C/c1ccccc1)C(=O)N/N=C/c1ccccc1	1%	-2%	-1%	4%	.	-6%
O=C(Cn1ncc2c3ccccc3n(Cc3cccc(Cl)c3)c2c1=O)N1CCCCCC1	.	5%	.	.	-15%	.
Cc1cc(C)c(NC(=O)Cn2c(=O)n(CCc3ccccc3)c(=O)c3ccccc32)c(C)c1	.	6%	.	.	5%	.
CC(=O)N(/N=C1\Sc2ccccc2C1=O)c1cccc(C)c1	?	11µM*	14%	?	5.6µM*	?
